# Laboratory results reported in PubChem BioAssay (NCI).
# Compounds without any hit were thinned out: in the full panel of roughly 79,000, 15% have a hit. Calls of active or inactive are those of the source. Cut-off read from the data, not from the text of the source: active = growth inhibition above about 70%; inactive = the rest.
# Legend:
# [1] = NCI Yeast Anticancer Drug Screen. Data for the mec2-1 strain (AID 157); conditions: S. cerevisiae mec2-1 strain, at 50.0 µM, active compounds read high
# Procedure, shortened: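 Test agents were screened against the mec2-1 yeast strain, with defined DNA repair or cell cycle alteration. Growth was scored as inhibition against vehicle-only controls.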
# [2] = NCI Yeast Anticancer Drug Screen. Data for the sgs1 mgt1 strain (AID 161);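 note: 0% = growth of cultures given vehicle only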; conditions: S. cerevisiae sgs1 mgt1 strain, at 50.0 µM, active compounds read high
# Procedure, shortened: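 Test agents were incubated with a DNA-repair-mutant yeast strain. Growth was then read and compared against vehicle-treated controls.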
# [3] = NCI Yeast Anticancer Drug Screen. Data for the cln2 rad14 strain (AID 165);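 note: 0% = growth equal to vehicle treated cultures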; conditions: S. cerevisiae cln2 rad14 strain, at 50.0 µM, active compounds read high
# Procedure, shortened: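 Growth of compound-exposed yeast (cln2 rad14 genotype) measured and expressed as inhibition relative to vehicle.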
# [4] = NCI Yeast Anticancer Drug Screen. Data for the bub3 strain (AID 167); conditions: S. cerevisiae bub3 mutant strain, at 50.0 µM, active compounds read high
# Procedure, shortened: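 Growth of a checkpoint-deficient yeast mutant is measured after compound exposure. Values represent inhibition relative to vehicle.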
# [5] = NCI Yeast Anticancer Drug Screen. Data for the mlh1 rad18 strain (AID 175); conditions: S. cerevisiae mlh1 rad18 strain growth inhibition; at 50.0 µM; active compounds read high
# Procedure, shortened: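 In this whole-cell yeast screen, a strain with altered DNA damage repair is challenged with compound, and its growth is measured against matched vehicle-treated controls.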
SMILES,growth inhibition [1],growth inhibition [2],growth inhibition [3],growth inhibition [4],growth inhibition [5]
Cn1cnc([N+](=O)[O-])c1Sc1ccccc1C(=O)O,-0.15% (inactive),-23.1% (inactive),23.6% (inactive),-0.35% (inactive),-12.1% (inactive)
COC(=O)c1ccc(N=NN(C)COC(C)=O)cc1,12% (inactive),11.2% (inactive),18.5% (inactive),10.2% (inactive),18.8% (inactive)
CCN(CC)CCN(CCN(CC)CC)c1ccc2ccccc2c1,-12.8% (inactive),7.3% (inactive),5.05% (inactive),16.2% (inactive),32.5% (inactive)
CCC1=C(C(C)=O)[C@@H]2CCCCC(C(=O)OC)[C@@H]2C1=O (some centres undefined),-20.3% (inactive),-20.8% (inactive),19.7% (inactive),8.65% (inactive),-3.7% (inactive)
CSCCC(NC(c1ccccc1)c1ccccc1)[P+](=O)O (centres undefined),-44.8% (inactive),-37.5% (inactive),-5.15% (inactive),-3.65% (inactive),-40.1% (inactive)
Clc1ccc(CSc2cnnc(Cl)c2SCc2ccc(Cl)cc2)cc1,-4.5% (inactive),8.2% (inactive),22.8% (inactive),-2.15% (inactive),3.05% (inactive)
COc1c(C(=O)O)[nH]c(=O)[nH]c1=O,-30.1% (inactive),5.8% (inactive),-5.65% (inactive),-14.3% (inactive),-5.5% (inactive)
COc1ccccc1OCC(O)CNc1ccc(Cl)cc1C(=O)c1ccccc1 (centres undefined),21.5% (inactive),-8.8% (inactive),-12% (inactive),-2.7% (inactive),-19.4% (inactive)
N#C[C@H](c1nc2ccccc2s1)c1nc2ccccc2nc1Cl,6.85% (inactive),22.4% (inactive),1.45% (inactive),5.15% (inactive),5.25% (inactive)
O=[N+]([O-])C(/C=C(\Cl)[N+](=O)[O-])=C(N1CCCCC1)N1CCCCC1,-1.8% (inactive),5.85% (inactive),-5.55% (inactive),26.2% (inactive),18.1% (inactive)
O=C1NC2Cc3ccccc3C(C2)O1 (centres undefined),-0.9% (inactive),1.85% (inactive),-1.95% (inactive),15.9% (inactive),11.8% (inactive)
c1ccc2c(c1)N=C(c1cccc3ccccc13)CC(c1cccc3ccccc13)S2 (centres undefined),-20.9% (inactive),-46.5% (inactive),-3.25% (inactive),-18.9% (inactive),-37% (inactive)
Cc1cc(C(N)=O)c(C(N)=O)c(Cl)n1,-7.35% (inactive),-3.2% (inactive),-0.2% (inactive),9.05% (inactive),-10.7% (inactive)
O=C(CCCCCCCCC(=O)c1ccc2ccccc2c1O)c1ccc2ccccc2c1O,-22.1% (inactive),-12.8% (inactive),15% (inactive),-10.4% (inactive),-11.8% (inactive)
Nc1ccccc1C(=O)N/N=C/c1cccnc1,-21.3% (inactive),17.7% (inactive),9.45% (inactive),13.2% (inactive),-16.6% (inactive)
O=C(c1ccccc1)c1nc2ccc(Cl)cc2cc1C(Br)Br,-2.75% (inactive),25.1% (inactive),15.1% (inactive),28.8% (inactive),17.9% (inactive)
O=c1oc2ccccc2cc1F,7.2% (inactive),-9.75% (inactive),5.3% (inactive),16.9% (inactive),21.4% (inactive)
CN(C)c1ccc(C=C2C(=O)CC(C)(C)CC2=O)cc1,10.2% (inactive),23.1% (inactive),16.1% (inactive),5.85% (inactive),-8.4% (inactive)
COc1ccc(CSC(=S)Nc2ccc(C)c(Cl)c2)cc1,18.2% (inactive),18.6% (inactive),10.1% (inactive),-3.35% (inactive),17.2% (inactive)
Clc1cccc(-c2sc(-c3ccsc3)cc2Cc2ccsc2)c1,-20.1% (inactive),-22.1% (inactive),-28.6% (inactive),-24.1% (inactive),2.1% (inactive)

SMILES,growth inhibition [1],growth inhibition [2],growth inhibition [3],growth inhibition [4],growth inhibition [5]
C=Cc1ccc(OC2OC(CO)C(OC3OC(CO)C(O)C(O)C3O)C(O)C2O)cc1 (centres undefined),-18.9% (inactive),-1.1% (inactive),-58.9% (inactive),-0.35% (inactive),-2.8% (inactive)
Nc1nc(NC(=O)C2=NS(=O)(=O)c3cc(S(N)(=O)=O)c(Cl)cc3N2)n[nH]1,-26.2% (inactive),-3.85% (inactive),9.7% (inactive),0.7% (inactive),-2.3% (inactive)
CO/C(N)=C(\C#N)N=Cc1cccs1,4.6% (inactive),11.4% (inactive),5.1% (inactive),-8.4% (inactive),9.9% (inactive)
O=C(O)c1cccnc1-c1ccccc1,23.6% (inactive),-9.85% (inactive),-4.7% (inactive),-12.9% (inactive),-12.2% (inactive)
NC(=S)N/N=c1\cc(C(=O)Nc2ccc([N+](=O)[O-])cc2[N+](=O)[O-])oc2ccccc12,26.3% (inactive),16.1% (inactive),-6% (inactive),22.9% (inactive),28% (inactive)
O=C1Oc2ccccc2C(=O)C1=Ic1ccccc1,52.9% (inactive),73.6% (active),51.3% (inactive),38% (inactive),56% (inactive)
CC1CN1C(=O)Nc1cccc2c(NC(=O)N3CC3C)cccc12 (centres undefined),-12.4% (inactive),-8.85% (inactive),-15.8% (inactive),22.4% (inactive),-2.45% (inactive)
COC(=O)CC1(C(=O)OC)Oc2ccc(Br)cc2C(=O)N1c1ccc(Br)cc1Cl (centres undefined),-16.4% (inactive),24.6% (inactive),15.2% (inactive),19.4% (inactive),27.7% (inactive)
CC=C(c1ccccc1)c1ccccc1,-25.2% (inactive),-13.7% (inactive),-10% (inactive),-3.3% (inactive),-15.2% (inactive)
CC(=O)C1C(=O)C(=O)N(c2ccc(S(N)(=O)=O)cc2)C1=O (centres undefined),1.3% (inactive),7.6% (inactive),-32.7% (inactive),-14.2% (inactive),8.05% (inactive)
O=C(NN1C(=O)C(Cl)C1c1ccccc1O)c1ccccc1O (centres undefined),-26.5% (inactive),-15.6% (inactive),-15.1% (inactive),-16.6% (inactive),-29.4% (inactive)
O=C(c1ccc(Cl)cc1)N(C(=S)N1CCN(c2ccccc2)CC1)C1CCCCC1,-11.3% (inactive),-19.5% (inactive),22.7% (inactive),-21% (inactive),-4.05% (inactive)
O=C(O)C1c2ccccc2-c2ccccc21,31.6% (inactive),41.5% (inactive),-37.7% (inactive),37.6% (inactive),39% (inactive)
C/C(=N/O)c1ccc(C(F)(F)F)cc1,,-18.8% (inactive),-17.9% (inactive),-48.5% (inactive),-2.15% (inactive)
CCOC(=N)c1cn(C2OC(CO)C(O)C2O)c2nc[nH]c(=O)c12 (centres undefined),-5.25% (inactive),11.2% (inactive),23.4% (inactive),16.2% (inactive),0.4% (inactive)
Clc1ccc(C(Cl)(c2ccc(Cl)cc2)C(Cl)(Cl)Cl)cc1,-14.4% (inactive),-7.4% (inactive),-6.2% (inactive),32.9% (inactive),11.8% (inactive)
O=S1(=O)CCCCc2ccccc21,-0.75% (inactive),3.75% (inactive),-9.35% (inactive),1.85% (inactive),-23.2% (inactive)
O=C(NC(=S)Nc1ccc(Cl)c(Cl)c1)c1cccc([N+](=O)[O-])c1,3.35% (inactive),10.9% (inactive),0.65% (inactive),-3.2% (inactive),5.7% (inactive)
CCCCC1CCC(C(=O)O)=NC1 (centres undefined),6.7% (inactive),25.1% (inactive),-9.95% (inactive),-0.45% (inactive),-11.4% (inactive)
